# According to PubChem BioAssay AID1918969 (ICCB-Longwood Screening Facility, Harvard Medical School, 2023):
# Screen size: about 190,000 compounds; about 280 (0.15%) were called active. No stated cut-off is given here; in the data, active means inhibition above about 27% (passing the limit was not always enough); inactive means the rest. Shown is part of a subset that was picked to be rich in actives.
# System: HCMV UL50-UL53 nuclear egress complex (human cytomegalovirus)
# Experiment: HCMV nuclear egress complex disruptors – biochemical, HTRF (AID 1918969)
# Details: HTRF UL50-UL53 interaction, normalized percent inhibition; hits give high values; concentration not given here
row,SMILES,inhibition
1,COc1ccc(F)cc1-c1cc(N2CCN(S(=O)(=O)c3ccc(F)c(Cl)c3)CC2)ncn1,-27.5% (inactive)
2,CCOC(C)=C(C#N)C#N,5.1% (inactive)
3,O=C(Nc1ccc2sccc2c1)C1CC1,-0.1% (inactive)
4,O=C(NC1CCCCCCC1)c1cccs1,-0.7% (inactive)
5,CCOc1cc(/C=C2/C(=O)N(c3nn[nH]n3)N=C2C)cc(Cl)c1OCC,-8.7% (inactive)
6,CCC(C)NS(=O)(=O)c1cc(C(=O)OC)n(C)c1C (stereo unspecified),-32.5% (inactive)
7,Cc1cc(NC(=O)c2ccc(N(C)C)cc2)no1,1.2% (inactive)
8,Cc1ccc(C)c2c1NC(c1ccc(Br)cc1)C1CC=CC21 (stereo unspecified),-3.3% (inactive)
9,CCN(CC)S(=O)(=O)c1ccc2c(c1)nc(CCC(=O)OCC#N)n2C,-6% (inactive)
10,O=C1CC(c2ccc(S(=O)(=O)N3CCCc4ccccc43)cc2)CN1 (stereo unspecified),-28.3% (inactive)
11,CCOCCCNC(=O)N1Cc2c(sc3c2CCCC3)-n2cccc2C1c1ccc(N(C)C)cc1 (stereo unspecified),-33.4% (inactive)
12,CN(C)S(=O)(=O)c1ccc2nc(NC(=O)CN3C(=O)c4ccccc4C3=O)sc2c1,-36.1% (inactive)
13,Cc1nn(C)cc1CN(C)C(=O)c1cnn2c(C(F)(F)F)cc(-c3ccc(Br)cc3)nc12,-24.9% (inactive)
14,CCOC(=O)c1cccc(NC(=O)c2ccc(CN3CC(=O)N4CSCC4C3=O)cc2)c1 (stereo unspecified),-6.4% (inactive)
15,Cc1noc(C)c1C(=O)c1c(C)[nH]n(-c2ccccc2)c1=O,-25.3% (inactive)
16,CC(=O)Nc1ccc(N2C(=O)c3cc(C)nn3CC2(C)C(=O)NCc2ccc(Cl)cc2)cc1 (stereo unspecified),-1.4% (inactive)
17,CC1(C)CC(NCCNC2=CC(=C(C#N)C#N)CC(C)(C)C2)=CC(=C(C#N)C#N)C1,-0.1% (inactive)
18,CCOc1cc(C=C2C(=O)NC(=O)NC2=O)ccc1OCCOc1ccc([N+](=O)[O-])cc1,-8.1% (inactive)
19,Cc1nc(Nc2ccc(NC(=O)C(C)(C)C)cc2)cc(N(C)C)n1,7.9% (inactive)
20,Cn1cc(CCC(=O)NC2CC2)c2ccccc21,0.4% (inactive)
21,CCc1nn(CC(=O)NCC2CCCO2)c(=O)c2cc3ccccc3n12 (stereo unspecified),-52.3% (inactive)
22,Cc1ccc(C2/C(=C(\O)c3ccccc3)C(=O)C(=O)N2CCN2CCOCC2)cc1 (stereo unspecified),0.4% (inactive)
23,CC(C)CSc1nccn2nc(-c3ccc(Cl)cc3)cc12,15.5% (inactive)

row,SMILES,inhibition
1,COc1ccc(C(=O)CSc2nc3nc[nH]c3c(=O)[nH]2)cc1,-13.4% (inactive)
2,Nc1c(C(=O)N2CCc3ccccc3C2)sc(=S)n1-c1ccccc1,3.7% (inactive)
3,COc1ccccc1N1CCN(C(=O)Cc2csc(NC(=O)Nc3ccccc3)n2)CC1,-7.3% (inactive)
4,CCOC(=O)c1c(N)sc2c1CCC(Br)C2=O (stereo unspecified),-67.7% (inactive)
5,CNC(=O)COC(=O)c1ccc(Br)o1,-3.2% (inactive)
6,CCOC(=O)/C(C#N)=C/Nc1ccccc1,-4.4% (inactive)
7,CCc1nc2cccnc2n1-c1ccc(CC(=O)N2CCOCC2)cc1,-27.2% (inactive)
8,Cc1cccc(NC(c2ccccn2)c2ccc3cccnc3c2O)n1 (stereo unspecified),-53.1% (inactive)
9,CCCCn1c(SCC(=O)N2CCCC2)nc2cn(C)nc2c1=O,-19.7% (inactive)
10,Cc1c2cnn(CC(=O)NCc3ccco3)c(=O)c2c(C)n1Cc1ccccc1,-1.5% (inactive)
11,O=C(NC1CCCC1)c1ccc(Br)s1,-3.7% (inactive)
12,COc1ccc(OC)c(NC(=O)c2cc3c([nH]c2=O)CC(C)(C)CC3=O)c1,3.5% (inactive)
13,CCOC(=O)C1=C(C)N(c2ccc(OC)cc2)C(=O)/C1=C\c1ccco1,-53.1% (inactive)
14,CCn1c(COC(=O)C2CSC3(C)CCC(=O)N23)nc2cc(S(=O)(=O)N(C)C)ccc21 (stereo unspecified),-24.2% (inactive)
15,O=C(COc1ccc(-c2nc(-c3ccccc3)no2)cc1)N1CCCC1,-28.2% (inactive)
16,COc1ccccc1-c1nnc(SCC(=O)Nc2cccc3nsnc23)n1-c1ccccc1,-31.2% (inactive)
17,O=C(NCN1CCN(CNC(=O)c2ccccc2)CC1)c1ccccc1,-42.2% (inactive)
18,COC(=O)c1sccc1NC(=O)Cn1c(=O)nc(-c2ccccc2F)c2cc(Cl)ccc21,-19.3% (inactive)
19,CCCCCC#CCC#CCCCCCCCC(=O)O,-8.8% (inactive)
20,CC(=O)N1c2ccc(S(=O)(=O)N3CCN(c4nc5ccccc5n5cccc45)CC3)cc2CC1C (stereo unspecified),-16.8% (inactive)
21,Cc1c(C(F)(F)F)nc(-c2ccc(CN(C)C)cc2)[nH]c1=O,-18.3% (inactive)
22,Cc1c(OCC(N)=O)ccc2c3c(c(=O)oc12)CCCC3,7.5% (inactive)
23,O=S(=O)(NCCc1ccccn1)c1cc(Cl)cc(Cl)c1O,-28.9% (inactive)

row,SMILES,inhibition
1,CCOC(=O)c1c(NC(=O)Cc2ccccc2)sc(C(=O)Nc2cccc(C(F)(F)F)c2)c1C,8.1% (inactive)
2,O=C(c1c(F)c(F)c(F)c(F)c1F)N(CCO)Cc1ccccc1,-6.4% (inactive)
3,CCOC(C(=O)c1ccccc1)c1ccccc1 (stereo unspecified),1.5% (inactive)
4,Cc1ccc(C(CNC(=O)Nc2ccccc2)N2CCN(C)CC2)cc1 (stereo unspecified),-33.4% (inactive)
5,O=C(CN1C(=O)c2ccccc2C1=O)Nc1ccc2c(c1)CCC(=O)N2,-46% (inactive)
6,COc1ccc(-c2cc(C3CC3)nc3sc(C(N)=O)c(N)c23)cc1,-38.3% (inactive)
7,CCOC(=O)c1noc2ncnc(N(CC)c3ccccc3)c12,-26.1% (inactive)
8,CNC(=O)c1ccc(N2CCOc3ccc(Cl)cc32)s1,14.6% (inactive)
9,CC(C)(C)c1ccc(CN2C(=O)N(Cc3ccccc3)S(=O)(=O)c3ccccc32)cc1,-19.5% (inactive)
10,Cc1cc(C)cc(NC2=NS(=O)(=O)c3ccccc32)c1,7.9% (inactive)
11,C/C(=N\O)C(C)(C)Nc1ccccc1,24.2% (inactive)
12,CC(C)(Oc1ccc(Cl)cc1)C(=O)OCCN1CCCC1=O,16.4% (inactive)
13,CC1CCN(C(=O)Cn2ncc3c4ccccc4n(Cc4ccccc4)c3c2=O)CC1,-7.3% (inactive)
14,O=C(CCS(=O)(=O)c1ccc2c(c1)NC(=O)CS2)NCc1ccccc1Cl,-15.7% (inactive)
15,COc1ccc(OCC(=O)N2N=C(c3ccc(Cl)cc3)CC2c2ccco2)cc1 (stereo unspecified),-31.7% (inactive)
16,CCOC(=O)C1C(=O)CC(=O)C(C(=O)OCC)C1c1ccccc1 (stereo unspecified),-6.9% (inactive)
17,N#Cc1cccc(NC(=O)CSc2ncccn2)c1,14.4% (inactive)
18,Cc1ccc(NC(=O)c2sc3ncnc(N4CCN(C)CC4)c3c2C)cc1F,-16.4% (inactive)
19,Cn1c2c(c3cc(C4CCCCC4)ccc31)CCCCC2=O,1.4% (inactive)
20,CCOc1ccc(NC(=O)CS(=O)(=O)c2cccc3nsnc23)cc1,-37.5% (inactive)
21,CC(C)CCNC(=O)C1(C)Cn2c(cc3ccccc32)C(=O)N1C1CC1 (stereo unspecified),-9.6% (inactive)
22,Nc1nnc2c([nH]c3ccccc32)c1-c1ccccc1,-61.1% (inactive)
23,Cc1cc(C)c2[nH]c(=O)c(CN(C(=O)Nc3ccccc3F)C3CC3)cc2c1,-21% (inactive)

row,SMILES,inhibition
1,CNc1nc(OC)nc(N(C)C)n1,11.3% (inactive)
2,CCCc1noc(-c2cc(S(N)(=O)=O)ccc2OC)n1,3.5% (inactive)
3,OC(Cc1nc2ccccc2o1)c1ccccc1 (stereo unspecified),-3.6% (inactive)
4,O=C(NC1CCCCC1)c1ccc(-n2ccc3ccccc32)s1,37.9% (active)
5,NS(=O)(=O)c1ccc(NC(=O)c2cc(-c3ccc4c(c3)OCO4)nc3ccccc23)cc1,-4.6% (inactive)
6,COC(=O)c1sccc1NC(=O)c1cc(=O)n2c(nc3cc(C)c(C)cc32)s1,-30.2% (inactive)
7,COCC(=O)Nc1nc2nc(-c3ccccc3)cc(=O)n2[nH]1,-6.9% (inactive)
8,CN(C(=O)CSc1nc(-c2ccccc2)cc(-c2ccco2)c1C#N)c1ccccc1,-15.3% (inactive)
9,CCOC(=O)c1c(C)n(-c2ccc(Cl)cc2)c2ccc(Oc3nccc(Nc4ccccc4)c3C#N)cc12,-12.5% (inactive)
10,NCC(c1ccccc1)N1CCCC1 (stereo unspecified),-3.2% (inactive)
11,Cc1cc(=O)n2[nH]c(CN(C(=O)CC(C)C)c3ccc(Cl)cc3)nc2n1,-9.7% (inactive)
12,COc1ccccc1CNC(=O)C1CCN(c2ncnc3c2sc2nc(C)cc(-c4ccccc4)c23)CC1,-7.4% (inactive)
13,Cc1ccc(CNC(=O)c2ccc(-n3nnc4cccnc43)cc2)cc1,-21.8% (inactive)
14,CCOC(=O)N1CCCC1C(=O)O (stereo unspecified),-17.9% (inactive)
15,CCOC(=O)C(C(=O)c1ccccc1)C1(O)C(=O)c2ccccc2C1=O (stereo unspecified),94.1% (active)
16,O=C(Cc1csc(NC(=O)NC2CCCC2)n1)NCCc1c[nH]c2ccccc12,-1.1% (inactive)
17,Cn1nccc1-c1nc(-c2cccc(NC(=O)Nc3ccccc3)c2)no1,-30% (inactive)
18,COc1ccc(N(Cc2nc3ccccc3s2)S(=O)(=O)c2cccs2)cc1,-24.9% (inactive)
19,CCOC(=O)c1cc(Nc2cc(OCC)ccc2OCC)c2cc(C)ccc2n1,-15.8% (inactive)
20,CC1=Nc2c(ccc3cccnc23)C1(C)C,-24.6% (inactive)
21,CCN(C(=O)CSc1nnc(CN(c2ccc(F)cc2)S(C)(=O)=O)n1C)c1ccccc1,-23.6% (inactive)
22,CCOc1ccc(N2C(=O)N(CC(=O)N3CCCCC3C)c3ccccc3S2(=O)=O)cc1 (stereo unspecified),-6.7% (inactive)
